Compounds with a hit are over-represented: about 1.5% of the library has one in this group of screens.
TLR9-MyD88 block: inhibitors of TLR9-MyD88 association in cells, primary screen, cell-based, CHO, BLA complementation, fluorescence. CCF4 FRET ratio. inhibition, % at 4.98 µM. 340,000 tested, 0.21% active;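 active means inhibition above the mean over all tested compounds plus 3 SD, cut at about 21% in these data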
TLR4 MyD88 comp: inhibitors of TLR4-MyD88 association in cells, primary screen, cell-based, HeLa CL3-4, BLA complementation, FRET ratio; 200,000 tested, 0.18% active; AID 861, 2007; inhibition, % at 8.4 µM; HeLa CL3-4 TLR4/MyD88 BLA complementation; in the data active means inhibition above about 25%
Target sequence (O00206 whole entry, looked up): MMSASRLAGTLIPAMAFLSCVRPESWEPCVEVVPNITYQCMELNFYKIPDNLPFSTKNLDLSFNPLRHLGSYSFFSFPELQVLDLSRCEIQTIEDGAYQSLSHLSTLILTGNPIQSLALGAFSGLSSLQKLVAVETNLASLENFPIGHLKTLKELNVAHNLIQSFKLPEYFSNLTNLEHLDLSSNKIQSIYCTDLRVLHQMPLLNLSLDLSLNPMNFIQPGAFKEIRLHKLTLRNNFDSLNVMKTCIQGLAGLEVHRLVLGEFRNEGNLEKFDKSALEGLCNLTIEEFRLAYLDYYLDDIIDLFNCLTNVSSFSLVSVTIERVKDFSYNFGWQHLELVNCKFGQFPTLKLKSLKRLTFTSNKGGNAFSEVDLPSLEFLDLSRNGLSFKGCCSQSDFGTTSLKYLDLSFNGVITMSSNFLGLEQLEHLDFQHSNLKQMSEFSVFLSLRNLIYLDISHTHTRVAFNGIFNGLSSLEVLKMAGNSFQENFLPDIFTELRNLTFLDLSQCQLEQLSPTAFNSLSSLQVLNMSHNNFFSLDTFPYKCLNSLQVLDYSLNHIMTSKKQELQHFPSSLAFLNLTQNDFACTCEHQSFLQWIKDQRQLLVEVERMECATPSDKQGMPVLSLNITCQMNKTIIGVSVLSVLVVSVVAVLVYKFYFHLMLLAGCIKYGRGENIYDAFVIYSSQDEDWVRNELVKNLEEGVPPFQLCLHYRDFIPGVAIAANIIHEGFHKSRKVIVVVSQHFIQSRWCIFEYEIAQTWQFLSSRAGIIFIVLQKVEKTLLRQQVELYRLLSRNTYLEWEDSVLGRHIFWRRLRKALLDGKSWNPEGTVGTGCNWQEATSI
Target sequence (Q99836 whole entry, looked up): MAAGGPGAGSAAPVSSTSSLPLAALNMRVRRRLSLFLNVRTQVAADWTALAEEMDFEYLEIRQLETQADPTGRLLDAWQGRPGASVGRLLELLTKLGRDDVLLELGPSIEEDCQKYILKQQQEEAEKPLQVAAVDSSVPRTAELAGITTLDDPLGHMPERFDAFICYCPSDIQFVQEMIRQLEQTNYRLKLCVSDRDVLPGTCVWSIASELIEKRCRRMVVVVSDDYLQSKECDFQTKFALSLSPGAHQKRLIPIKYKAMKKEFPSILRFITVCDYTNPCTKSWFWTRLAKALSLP
Myeloid diff 2: induction of myeloid progenitor differentiation, primary screen, cell-based, flow cytometry, MLPCN library. AID 624256, 2012. ER-HoxA9 myeloid progenitors, lysozyme-GFP differentiation. 360,000 tested, 1% active. calls only at 10 µM;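 active means normalized GFP-positive differentiation at or above the plate's own cutoff, the solvent-only control mean plus 3 SD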;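 further: cells exposed to compound for four days before flow analysis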
NOD2 RIPK2 PPI: NOD2-RIPK2 binding disruptors in cells, primary screen, fluorescence, CHO cells, BLA complementation. CCF4 ratio. inhibition, % at 4.98 µM. 360,000 tested, 0.38% active. AID 624267, 2012; in the data active means inhibition above about 21%
Large screens that a line does not name were inactive.

COc1ccc(F)cc1C(=O)C1CCCN(C(=O)c2ccc(C(C)=O)s2)C1 (stereo not given)	none (no result: TLR4 MyD88 comp)
O=C(Nc1ccn(C2CCC(CO)O2)c(=O)n1)c1ccccc1 (stereo not given)	none (no result: TLR9-MyD88 block, TLR4 MyD88 comp)
Cc1ccccc1S(=O)(=O)N(C)C[C@H]1OCc2cnnn2CCCC(=O)N([C@H](C)CO)C[C@H]1C	Myeloid diff 2 active (no result: TLR4 MyD88 comp)
CN1/C(=C\C=N\NC(=O)c2ccc(O)cc2)C(C)(C)c2ccccc21	Myeloid diff 2 active
COc1ccc(S(=O)(=O)Nc2c(O)c3ccccc3oc2=O)cc1	Myeloid diff 2 active (no result: TLR4 MyD88 comp)
Oc1ccccc1-c1nnc(COc2ccc(Cl)cc2Cl)o1	Myeloid diff 2 active
COC(=O)C(=O)C/C(=N/Nc1ncnc2ccccc12)c1ccc(Cl)cc1	Myeloid diff 2 active (no result: TLR4 MyD88 comp)
CN(C)C(=O)COC(=O)c1ccccc1OCC(=O)Nc1ccc(SC(F)F)cc1	none
Cc1cc(NC(=O)CSc2nc(CCC3CCCC3)nc3ccccc23)no1	Myeloid diff 2 active
O=C1/C(=C/c2ccc(N3CCOCC3)o2)SC(=Nc2ccccc2)N1CCc1c[nH]c2ccccc12	Myeloid diff 2 active, NOD2 RIPK2 PPI 47
COC(=O)[C@@]12C[C@@H](CC(=O)NCc3cccc(C(F)(F)F)c3)C(=O)N(Cc3ccc4c(c3)OCO4)C1=CCC(C)(C)C2	none (no result: TLR9-MyD88 block, TLR4 MyD88 comp)
COc1ccc(NC(=O)C(c2ccc(C(F)(F)F)cc2)n2c(=O)c(-c3ccco3)nc3ccccc32)cc1 (stereo not given)	none (no result: TLR9-MyD88 block, TLR4 MyD88 comp)
COc1cccc2sc(Nc3nnc(-c4ccccc4Cl)o3)nc12	Myeloid diff 2 inconclusive
O=C(c1nnsc1S(=O)(=O)c1ccc(Cl)cc1)N1CCOCC1	none
Cc1cc(Cl)c(OCCCn2cncn2)c(Br)c1	none
CCCCN(C(=O)CSc1nnc2ccccn12)c1c(N)n(Cc2ccccc2)c(=O)[nH]c1=O	Myeloid diff 2 active
CCCCCCN1C[C@H](O)[C@@H](n2cc(C3CC3)nn2)C[C@@H]1c1ccc(OC)cc1	Myeloid diff 2 active (no result: TLR4 MyD88 comp)
Cc1ccc(/C=C2/NC(=O)N(Cc3ccccc3F)C2=O)s1	Myeloid diff 2 active
O=S(OCCN1CCOCC1)C(c1ccccc1)c1ccccc1 (stereo not given)	none (no result: TLR4 MyD88 comp)
Clc1ccc2nnc(Cl)n2n1	Myeloid diff 2 active
O=C(NCc1ccncc1)[C@@H]1CCCN1C(=O)[C@@H]1CCCN1C(=O)c1cccc2ccccc12	none (no result: TLR9-MyD88 block, TLR4 MyD88 comp)
CCN(C(=O)CSc1n[nH]c(-c2ccc(OC)cc2)n1)c1c(N)n(Cc2ccccc2)c(=O)[nH]c1=O	Myeloid diff 2 active (no result: TLR4 MyD88 comp)
CC(=O)c1c(C)n(C)c2ccc(OC(=O)c3ccco3)cc12	Myeloid diff 2 active
COC(=O)c1sc2nc[nH]c(=O)c2c1C	none
Cc1ccc(C(=O)NCCc2nnc3ccc(SCC(=O)Nc4nnc(C)s4)nn23)cc1	none (no result: TLR4 MyD88 comp)
COc1ccccc1NC(=O)C(=O)N/N=C/c1ccc([N+](=O)[O-])s1	Myeloid diff 2 active
CCOC(=O)c1ccc(S(=O)(=O)N2CCC(C(=O)O)CC2)cc1	Myeloid diff 2 active
COc1cccc(C(=O)N2CCC[C@@H]2C(=O)N2CCC[C@H]2C(=O)NCc2ccncc2)c1	none (no result: TLR9-MyD88 block, TLR4 MyD88 comp)
N#C/C(=C\c1ccc(N2CCCCC2)o1)C(N)=O	none
Cc1cc(C)nc(NC(=O)/C=C/c2ccccc2Cl)n1	Myeloid diff 2 active
CCOC(=O)c1[nH]c2ccccc2c1NC(=O)NC(C)C	none (no result: TLR4 MyD88 comp)
CC1Cc2cc(-c3csc(NC(=O)Cc4ccccc4)n3)ccc2N1S(C)(=O)=O (stereo not given)	Myeloid diff 2 active
CCOC(=O)C1=C[C@@H](C(C)(C)C)N(S(=O)(=O)c2ccccc2C)[C@H]1c1ccc(Cl)cc1	none (no result: TLR9-MyD88 block, TLR4 MyD88 comp)
O=C(O)CC(Cn1[nH]nnc1=S)c1ccccc1 (stereo not given)	Myeloid diff 2 active
NNC(=O)c1cc2c(s1)CCCCCC2	Myeloid diff 2 active
Cn1cnc(S(=O)(=O)N2CCCCC2c2cc(C(=O)Nc3cccc4c3CCCC4)no2)c1 (stereo not given)	none (no result: TLR9-MyD88 block, TLR4 MyD88 comp)
O=C(c1ccco1)N1CCN(c2ncnc3scc(-c4cccs4)c23)CC1	Myeloid diff 2 active
CCC(CO)Nc1ccn2nc(-c3cccs3)cc2n1 (stereo not given)	none (no result: TLR9-MyD88 block, TLR4 MyD88 comp)
CCCCSCc1ccc(C(=O)O)o1	Myeloid diff 2 active
COC(=O)N/N=C/c1ccc([N+](=O)[O-])s1	Myeloid diff 2 active
COc1ccc2noc3c2c1C(=O)c1ccccc1-3	Myeloid diff 2 active (no result: TLR4 MyD88 comp)
COc1ccc(CN2C(=O)CCCC2(C)c2nc3ccccc3[nH]2)cc1 (stereo not given)	none (no result: TLR9-MyD88 block, TLR4 MyD88 comp)
COc1cccc(-c2cnc(C(O)c3ccc(Cl)c(F)c3)[nH]2)c1 (stereo not given)	none (no result: TLR9-MyD88 block, TLR4 MyD88 comp)
C[C@H](CO)N1C[C@H](C)[C@@H](CN(C)Cc2ccc3cccnc3c2)OCc2cnnn2CCCC1=O	none (no result: TLR4 MyD88 comp)
O=C(O)CC(CC(=O)Nc1nncs1)c1ccccc1 (stereo not given)	none
O=C(CC12CC3CC(CC(C3)C1)C2)NCCN1CCOCC1	none
COc1cccc(Nc2ncccc2C(=O)NCc2ccccc2)c1	Myeloid diff 2 active
CCC(=O)N1CCC(C)(C(=O)NCc2ccc(F)cc2)C1 (stereo not given)	none (no result: TLR9-MyD88 block, TLR4 MyD88 comp)
Nc1ccccc1Nc1cc(-c2ccccc2)[nH]n1	Myeloid diff 2 active
CC1CC(C)CN(CC(=O)c2c[nH]c3ccccc23)C1 (stereo not given)	Myeloid diff 2 active (no result: TLR4 MyD88 comp)
Cc1cn([C@H]2C[C@H](O)[C@@H](CNC=O)O2)c(=O)[nH]c1=O	none (no result: TLR4 MyD88 comp)
N#Cc1c(C(F)(F)F)cc(-c2ccccc2)nc1SCc1nc(N)nc(N2CCOCC2)n1	Myeloid diff 2 active
COC(=O)c1ccccc1NC(=O)c1cnn2c(C)cc(C)nc12	none
CCN1C(=O)/C(=C/C=C2/Sc3ccccc3N2CCO)SC1=S	none
O=C(Nc1ccc(O)c(-c2nc3ccccc3o2)c1)C1(c2ccccc2)CCCC1	Myeloid diff 2 active
CN1/C(=C\C=C2/SC(=S)N(CC(=O)O)C2=O)C(C)(C)c2ccccc21	none
O=C(/C=C/c1ccc2ccccc2n1)c1cc(Cl)ccc1O	Myeloid diff 2 active (no result: TLR4 MyD88 comp)
CC1(Oc2ccccc2-c2ccno2)CCN(Cc2csc3ccccc23)C1 (stereo not given)	none (no result: TLR9-MyD88 block, TLR4 MyD88 comp)
CC(C)C[C@H]1CN(CCCC[C@H]2CNC(=O)C(=O)N2Cc2ccccc2)C(=O)C(=O)N1CCc1ccc(O)cc1	none (no result: TLR9-MyD88 block, TLR4 MyD88 comp)
CC(C)(C)OC(=O)[C@H](Cc1ccccc1)NC(=O)c1nc[nH]c1C(=O)NCCCCCN	none (no result: TLR4 MyD88 comp)
C=C1CCC[C@]2(C)C[C@H]3OC(=O)C(CN4CC(C)OC(C)C4)[C@H]3C[C@@H]12 (stereo not given in full)	none (no result: TLR4 MyD88 comp)
N#Cc1ccc(C(C(=O)Nc2ccc3c(c2)OCCO3)n2c(=O)c(-c3ccco3)nc3ccccc32)cc1 (stereo not given)	none (no result: TLR9-MyD88 block, TLR4 MyD88 comp)
Cc1cc2c(cc1C)-n1nnnc1C(N(Cc1ccccc1)Cc1ccccc1)C(=O)N2 (stereo not given)	none (no result: TLR9-MyD88 block, TLR4 MyD88 comp)
Nc1ccccc1Nc1ccccc1	Myeloid diff 2 active
